Results taken from PubChem BioAssay AID1159580 (chemical genetic matrix, 2015).
Screen size: about 5,500 compounds; about 2,000 (36%) were called active. About 18% were inconclusive and are not listed. No stated cut-off is given here; in the data, active means normalized growth mostly below about 0.91 (no sharp cut-off); inconclusive means no clear call, values can overlap the other calls; inactive means mostly above about 0.92. Some of the results follow.

Assay: chemical genetic growth profiling, strain panel (AID 1159580);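 further: tested at 20 µM; growth read once vehicle control cultures reached saturation at 30 °C; 1 = growth at the plate median or of vehicle wells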
Conditions: growth OD

Measured: normalized growth

C=CCN1CC[C@]23c4c5ccc(O)c4OC2C(=O)CC[C@@]3(O)[C@H]1C5 (some centres not stated)
inactive: S. cerevisiae deletion strains, locus YJR075W, strain HOC1, stronger effect = lower value 1 | S. cerevisiae deletion strains, locus YKL009W, strain mrt4, stronger effect = lower value 0.977 | S. cerevisiae deletion strains, locus YKL068W, stronger effect = lower value 0.993 | S. cerevisiae deletion strains, locus YKL085W, strain MDH1 (second series), stronger effect = lower value 1 | S. cerevisiae deletion strains, locus YKL085W, strain MDH1, stronger effect = lower value 1 | S. cerevisiae deletion strains, locus YKL160W, strain elf1, stronger effect = lower value 0.975 | S. cerevisiae deletion strains, locus YKL190W, strain CNB1, stronger effect = lower value 1 | S. cerevisiae deletion strains, locus YKR001C, strain vps1, stronger effect = lower value 0.989 | S. cerevisiae deletion strains, locus YKR026C, strain gcn3, stronger effect = lower value 0.979 | S. cerevisiae deletion strains, locus YKR091W, strain srl3, stronger effect = lower value 0.973 | S. cerevisiae deletion strains, locus YLL001W, strain dnm1, stronger effect = lower value 0.983 | S. cerevisiae deletion strains, locus YLL026W, stronger effect = lower value 0.988 | S. cerevisiae deletion strains, locus YLL041C, strain sdh2, stronger effect = lower value 0.963 | S. cerevisiae deletion strains, locus YLR027C, strain aat2, stronger effect = lower value 0.976 | S. cerevisiae deletion strains, locus YLR039C, strain RIC1, stronger effect = lower value 1 | S. cerevisiae deletion strains, locus YLR058C, strain SHM2, stronger effect = lower value 1.01 | S. cerevisiae deletion strains, locus YLR102C, strain apc9, stronger effect = lower value 0.998 | S. cerevisiae deletion strains, locus YLR113W, strain HOG1, stronger effect = lower value 0.973 | S. cerevisiae deletion strains, locus YLR221C, strain rsa3, stronger effect = lower value 0.982 | S. cerevisiae deletion strains, locus YLR258W, strain gsy2, stronger effect = lower value 0.983 | S. cerevisiae deletion strains, locus YLR262C, strain YPT6 (second series), stronger effect = lower value 0.97 | S. cerevisiae deletion strains, locus YLR262C, strain YPT6, stronger effect = lower value 1.04 | S. cerevisiae deletion strains, locus YLR268W, strain sec22, stronger effect = lower value 1.04 | S. cerevisiae deletion strains, locus YLR320W, strain mms22, stronger effect = lower value 0.969 | S. cerevisiae deletion strains, locus YLR330W, strain CHS5, stronger effect = lower value 1.01 | S. cerevisiae deletion strains, locus YLR342W, strain FKS1 (second series), stronger effect = lower value 1.01 | S. cerevisiae deletion strains, locus YLR342W, strain FKS1, stronger effect = lower value 0.962 | S. cerevisiae deletion strains, locus YLR357W, strain rsc2, stronger effect = lower value 0.939 | S. cerevisiae deletion strains, locus YLR370C, strain arc18, stronger effect = lower value 0.973 | S. cerevisiae deletion strains, locus YLR371W, strain rom2, stronger effect = lower value 0.976 | S. cerevisiae deletion strains, locus YLR384C, strain iki3, stronger effect = lower value 0.963 | S. cerevisiae deletion strains, locus YLR418C, strain cdc73, stronger effect = lower value 0.999 | S. cerevisiae deletion strains, locus YML016C, strain PPZ1, stronger effect = lower value 1.01 | S. cerevisiae deletion strains, locus YML032C, strain rad52, stronger effect = lower value 1.02 | S. cerevisiae deletion strains, locus YML120C, strain ndi1, stronger effect = lower value 0.974 | S. cerevisiae deletion strains, locus YML124C, strain tub3, stronger effect = lower value 0.991 | S. cerevisiae deletion strains, locus YMR058W, strain fet3, stronger effect = lower value 0.98 | S. cerevisiae deletion strains, locus YMR078C, strain ctf18, stronger effect = lower value 1 | S. cerevisiae deletion strains, locus YMR125W, strain sto1, stronger effect = lower value 0.936 | S. cerevisiae deletion strains, locus YMR129W, stronger effect = lower value 0.954 | S. cerevisiae deletion strains, locus YMR205C, strain PFK2, stronger effect = lower value 0.979 | S. cerevisiae deletion strains, locus YMR223W, strain ubp8, stronger effect = lower value 0.99 | S. cerevisiae deletion strains, locus YMR231W, strain pep5, stronger effect = lower value 0.977 | S. cerevisiae deletion strains, locus YMR263W, strain SAP30, stronger effect = lower value 1.02 | S. cerevisiae deletion strains, locus YMR307W, strain GAS1, stronger effect = lower value 1.05 | S. cerevisiae deletion strains, locus YNL067W, strain RPL9B, stronger effect = lower value 1.02 | S. cerevisiae deletion strains, locus YNL071W, strain lat1, stronger effect = lower value 0.956 | S. cerevisiae deletion strains, locus YNL128W, strain TEP1, stronger effect = lower value 1.01 | S. cerevisiae deletion strains, locus YNL153C, strain GIM3, stronger effect = lower value 1.02 | S. cerevisiae deletion strains, locus YNL183C, strain NPR1, stronger effect = lower value 0.941 | S. cerevisiae deletion strains, locus YNL209W, strain ssb2, stronger effect = lower value 0.945 | S. cerevisiae deletion strains, locus YNL233W, strain BNI4, stronger effect = lower value 1.03 | S. cerevisiae deletion strains, locus YNL248C, strain rpa49, stronger effect = lower value 0.948 | S. cerevisiae deletion strains, locus YNL250W, strain rad50, stronger effect = lower value 0.988 | S. cerevisiae deletion strains, locus YNL271C, strain bni1, stronger effect = lower value 0.998 | S. cerevisiae deletion strains, locus YNL298W, strain CLA4, stronger effect = lower value 1.01 | S. cerevisiae deletion strains, locus YNL307C, strain MCK1, stronger effect = lower value 0.996 | S. cerevisiae deletion strains, locus YNL322C, strain KRE1 (second series), stronger effect = lower value 0.927 | S. cerevisiae deletion strains, locus YNL322C, strain KRE1, stronger effect = lower value 1 | S. cerevisiae deletion strains, locus YNR049C, strain mso1, stronger effect = lower value 0.973 | S. cerevisiae deletion strains, locus YNR052C, strain pop2, stronger effect = lower value 1 | S. cerevisiae deletion strains, locus YOL006C, strain TOP1, stronger effect = lower value 1.07 | S. cerevisiae deletion strains, locus YOL012C, strain htz1 0.779 | S. cerevisiae deletion strains, locus YOL147C, strain pex11, stronger effect = lower value 0.996 | S. cerevisiae deletion strains, locus YOR001W, strain rrp6, stronger effect = lower value 0.97 | S. cerevisiae deletion strains, locus YOR061W, strain CKA2, stronger effect = lower value 1.02 | S. cerevisiae deletion strains, locus YOR069W, strain VPS5, stronger effect = lower value 1.01 | S. cerevisiae deletion strains, locus YOR070C, strain gyp1, stronger effect = lower value 0.964 | S. cerevisiae deletion strains, locus YOR080W, strain dia2, stronger effect = lower value 0.969 | S. cerevisiae deletion strains, locus YOR083W, strain WHI5, stronger effect = lower value 0.979 | S. cerevisiae deletion strains, locus YOR106W, strain vam3, stronger effect = lower value 0.948 | S. cerevisiae deletion strains, locus YOR136W, strain idh2, stronger effect = lower value 0.995 | S. cerevisiae deletion strains, locus YOR144C, strain elg1, stronger effect = lower value 1 | S. cerevisiae deletion strains, locus YOR184W, strain ser1, stronger effect = lower value 0.998 | S. cerevisiae deletion strains, locus YOR231W, strain MKK1, stronger effect = lower value 0.994 | S. cerevisiae deletion strains, locus YOR265W, strain rbl2, stronger effect = lower value 0.983 | S. cerevisiae deletion strains, locus YOR270C, strain vph1, stronger effect = lower value 0.935 | S. cerevisiae deletion strains, locus YOR290C, strain snf2, stronger effect = lower value 0.968 | S. cerevisiae deletion strains, locus YOR316C, strain cot1, stronger effect = lower value 0.994 | S. cerevisiae deletion strains, locus YPL051W, strain arl3, stronger effect = lower value 0.983 | S. cerevisiae deletion strains, locus YPL055C, strain LGE1, stronger effect = lower value 1.01 | S. cerevisiae deletion strains, locus YPL078C, strain atp4, stronger effect = lower value 0.968 | S. cerevisiae deletion strains, locus YPL106C, strain sse1, stronger effect = lower value 0.957 | S. cerevisiae deletion strains, locus YPL240C, strain hsp82, stronger effect = lower value 0.965 | S. cerevisiae deletion strains, locus YPL241C, strain CIN2, stronger effect = lower value 1.01 | S. cerevisiae deletion strains, locus YPL256C, strain CLN2, stronger effect = lower value 0.979 | S. cerevisiae deletion strains, locus YPR119W, strain clb2, stronger effect = lower value 1 | S. cerevisiae deletion strains, locus YPR141C, strain kar3, stronger effect = lower value 0.996 | S. cerevisiae deletion strains, locus YPR163C, strain tif3, stronger effect = lower value 0.996 | S. cerevisiae deletion strains, locus YPR167C, strain met16, stronger effect = lower value 1 | S. cerevisiae deletion strains, strain wtn01, stronger effect = lower value 1.01 | S. cerevisiae strains, strain wild type, stronger effect = lower value 1.01
